# High-throughput results (PubChem BioAssay)
# NR3A LBD binder: modulates the human NR3A ligand-binding domain | NR3A LBD differential scanning fluorimetry, Tm shift; 0% = protein alone, 100% = glycine-bound protein | Tm shift relative to glycine control, % at 25 µM | AID 1259313 | 340,000 compounds, 2.5% hits;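 active = melting temperature shift of at least 10% of the positive control shift, at one fixed dose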
# H9c2 protect: myocardial damage modulation in H9c2 cells; protection from H2O2 cell death, % at 20 µM; H9c2 cardiomyocytes, H2O2 injury protection, ATPLite, 2 h; 360,000 compounds, 0.63% hits;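 active = compounds giving at least 50% protection of heart cells from peroxide-induced death in the single-dose screen, raw or plate-pattern-corrected value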;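 also: 0% = DMSO wells with peroxide and 100% = DMSO wells without peroxide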
# Mot1-301 SUMO: inhibitors of SUMOylation pathway: yeast Mot1-301 growth rescue; S. cerevisiae Mot1-301 growth rescue, ATP luminescence, 38.5C; percent above DMSO median, 100 means doubled; growth rescue, % at 18.8 µM; 320,000 compounds, 1% hits;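 active = every valid replicate shows activation above 250% relative to neutral control wells; inactive = the rest, any valid replicate at or below 250%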;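 also: OY570 slx delta 5 strain wells were the positive control but not used for scaling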
# AI-2 QS mod: modulates the Vibrio harveyi AI-2 quorum sensing system; 300,000 compounds, 0.4% hits; activity change, % at 7.5 µM; Vibrio harveyi JMH597 AI-2 luminescence/OD600 ratio, 9 h; hits give low values; strain lacks LuxN and CqsS sensors; 0 = neutral-control median; AID 2094; in the data active = activity change below about -75%, passing the limit was not always enough;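 also: luminescence divided by OD600 gain over 9 h not by final OD600 alone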
# NTR1 ag: NTR1 (human) agonism; P30989; NTR1-U2OS beta-arrestin-GFP spot imaging, agonist mode; activation, % at 20 µM; 330,000 compounds, 0.17% hits; AID 493036;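 active = activation at or above 40% of the spot to cytoplasm intensity ratio, with at least 20 cells analyzed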;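 also: 0% = DMSO without peptide and 100% = 100 nM NTR1 peptide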
# AHR activator: activators of human aryl hydrocarbon receptor. P35869. activation, % at 5 µM. 320,000 compounds, 2.5% hits. AHR-responsive luciferase reporter cells, luminescence; in the data active = activation above about 47%;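 also: 0% = vehicle wells and 100% = reference agonist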
# Target sequence (P35869 whole entry, looked up): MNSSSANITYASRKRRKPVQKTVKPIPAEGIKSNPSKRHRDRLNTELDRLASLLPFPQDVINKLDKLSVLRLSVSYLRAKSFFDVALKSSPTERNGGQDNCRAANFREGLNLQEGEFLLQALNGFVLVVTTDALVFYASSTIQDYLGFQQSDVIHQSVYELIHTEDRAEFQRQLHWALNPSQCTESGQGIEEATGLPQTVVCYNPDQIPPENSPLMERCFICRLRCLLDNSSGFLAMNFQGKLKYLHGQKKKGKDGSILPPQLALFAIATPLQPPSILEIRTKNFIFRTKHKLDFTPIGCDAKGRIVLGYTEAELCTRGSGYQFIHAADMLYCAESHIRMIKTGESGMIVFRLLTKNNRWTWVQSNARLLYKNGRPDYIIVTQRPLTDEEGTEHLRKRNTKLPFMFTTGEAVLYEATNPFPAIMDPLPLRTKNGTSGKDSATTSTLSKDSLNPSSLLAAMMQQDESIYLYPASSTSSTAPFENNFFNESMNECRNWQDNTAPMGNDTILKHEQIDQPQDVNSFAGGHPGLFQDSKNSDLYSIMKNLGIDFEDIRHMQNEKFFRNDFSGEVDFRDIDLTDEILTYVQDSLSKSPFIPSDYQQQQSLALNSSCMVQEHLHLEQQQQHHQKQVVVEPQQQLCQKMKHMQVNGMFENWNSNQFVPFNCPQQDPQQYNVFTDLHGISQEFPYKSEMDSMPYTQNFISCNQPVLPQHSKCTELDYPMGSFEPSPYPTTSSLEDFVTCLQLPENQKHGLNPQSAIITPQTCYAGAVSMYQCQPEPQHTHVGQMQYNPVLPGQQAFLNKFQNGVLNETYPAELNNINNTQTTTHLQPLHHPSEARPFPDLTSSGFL
# Starred values were filed as active, the others as inactive; nt = no result given. Rows were chosen to be rich in hits. Some 6.2% of all compounds tested hit in one or more screens of this group.
SMILES,NR3A LBD binder,H9c2 protect,Mot1-301 SUMO,AI-2 QS mod,NTR1 ag,AHR activator
COc1ccc(CCNC(=O)COC(=O)c2cccs2)cc1OC,11.9*,-1.3,-7.6,nt,0.0,-0.4
CC(C)OC(=O)c1ccc(NC(=O)Cn2c(-c3nonc3N)nc3ccccc32)cc1,19.2*,-10.7,-16.9,-1.4,5.2,-3.3
O=C(NCc1cccs1)c1ccc(CS(=O)Cc2ccc(Cl)cc2)o1 (stereo not drawn),nt,-6.6,nt,nt,nt,nt
CC(=O)Nc1ccc(S(=O)(=O)N(C)CC(=O)OCC(=O)c2ccc[nH]2)cc1,-1.0,11.6,-6.3,nt,1.2,0.9
Cc1ccc(/C=C2/SC(=S)N(CCCC(=O)Nc3ccc(O)cc3)C2=O)cc1,6.7,-13.9,nt,30.5,5.5,nt
O=C(COC(=O)CNC(=O)C1CCCCC1)NCc1ccc(Cl)cc1,-0.2,-4.2,0.1,nt,0.7,2.1
Cc1c(NC(=O)c2ccc(CC(C)C)o2)c(=O)n(-c2ccccc2)n1C,0.6,-3.5,-7.5,29.6,0.1,1.1
Cc1c(C(=O)N/N=C/c2ccc(N(C)C)cc2)[nH]c2ccc(Cl)cc12,26.6*,13.0,4.3,20.2,8.5,28.6
Cc1ccc(C(=O)N2[C@@H]3CN(C)C(=O)[C@@]2(Cc2ccccc2)[C@H]2C(=O)N(Cc4ccccc4)C(=O)[C@@H]32)cc1,16.8*,3.7,nt,nt,nt,nt
Fc1ccc2cc(-c3ccccc3F)ncc2c1,-2.1,-15.9,60.0,nt,0.6,75.9*
Nc1c(C(=O)N/N=C/c2ccc(F)cc2)oc2nc(-c3ccccc3)cc(-c3ccco3)c12,1.9,18.8,-26.6,32.7,4.1,56.9*
CC(O)(c1ccc(F)c(F)c1)c1nc(-c2ccoc2)cs1 (stereo not drawn),nt,-9.7,nt,nt,nt,nt
CC(C)COc1ccc(-c2nn(-c3ccccc3)cc2C(=O)Nc2nccs2)cc1,10.4*,4.7,10.2,8.9,8.7,4.4
CCOc1cccc(NC(=O)c2cccc(F)c2)c1,10.1*,-13.8,29.5,15.5,2.8,8.5
COCC(=O)N1CCC(Oc2ccc(C(=O)N3CCSCC3)cc2)CC1,0.4,1.1,-18.8,17.7,-0.4,-2.1
O=C(CN1C(=O)CCC1=O)Nc1nc(-c2ccccn2)cs1,0.1,52.5*,108.5,-18.6,-0.1,0.1
Cc1nc([N+](=O)[O-])cn1CC(=O)Nc1ccc(F)c(Cl)c1,0.1,-3.4,6.1,nt,-0.5,1.2
O=C(NN1C(=O)/C(=C/c2cccnc2)SC1=S)C(c1ccccc1)c1ccccc1,0.4,21.8,0.4,0.6,4.6,-1.4
Cc1nc(-c2ccc(C(=O)Nc3cccc(F)c3)cc2)cs1,0.3,-18.4,-0.6,nt,0.7,-12.9
Cc1ccccc1Cn1ccc(NC(=O)CCSc2nc(-c3ccco3)cc(C(F)(F)F)n2)n1,-24.5,-4.0,12.2,29.1,3.3,2.3
CCC(C)c1ccc(Nc2ncccc2C#N)cc1 (stereo not drawn),0.2,-19.4,777.3,15.2,3.7,61.4*
Cc1ccc(NC(=O)Nc2ccc3c(c2)N(C)C(=O)CS3)cc1C,5.2,-0.5,-19.3,-3.9,2.6,24.7
CC12CCC(=O)N1C(C(=O)N1CCN(S(=O)(=O)c3ccc(Br)cc3Cl)CC1)CS2 (stereo not drawn),-4.6,-1.1,-6.8,-1.5,1.4,2.5
CCOc1ccc(NC(=O)CCC(=O)NNC(=O)c2ccc(Br)o2)cc1,2.8,-2.2,-32.8,19.9,4.8,8.4
CC(=O)N1CCN(S(=O)(=O)c2cccc(C(=O)N(Cc3ccccc3)c3cccc(C)c3)c2)CC1,0.5,0.8,-3.6,-9.8,0.4,3.3
SMILES,NR3A LBD binder,H9c2 protect,Mot1-301 SUMO,AI-2 QS mod,NTR1 ag,AHR activator
Cc1cccc2cc(CN(C(=S)NCC(C)C)C3CCCC3)c(=O)[nH]c12,13.1*,-5.8,1.7,6.6,1.9,7.9
CCCNC(=O)C1(C)CCN(CCOc2ccc(Cl)cc2)C1 (stereo not drawn),nt,-8.6,nt,nt,nt,nt
O=C(NCc1ccccc1F)C1CCCN(c2cnccn2)C1 (stereo not drawn),0.3,-4.2,14.8,17.1,0.7,23.8
Cn1c2ccccc2c2cc(C(=O)N3CCN(CCO)CC3)sc21,2.3,1.1,-2.4,29.1,0.1,68.4*
Cc1cc(C)cc(C(=O)NCCCN2CCOCC2)c1,2.2,-5.0,-1.9,3.6,0.7,0.9
COc1ccc(Cl)cc1NC(=O)c1nnn(CC(=O)Nc2ccc3c(c2)OCO3)c1N,20.3*,-6.3,-16.5,10.0,1.2,6.1
